# BoNT F protease: BoNT/F light chain protease inhibitors, primary screen, biochemical, flow cytometry, MLPCN library; Multiplex microsphere protease cleavage assay; inhibition, % at 10 µM; hit rate 0.22% among 360,000; AID 588497, 2011; in the data active = inhibition above about 35%, passing the limit was not always enough; inconclusive = no clear call, values can overlap the other calls; also: plate controls were buffer without enzyme for full effect and enzyme alone for no effect
# Bead autofluor: flagged as autofluorescent in microsphere protease counterscreen; AID 624483; compound autofluorescence counterscreen, microsphere flow cytometry; active compounds read high; fluorescence intensity (concentration not given with the values); hit rate 3.1% among 360,000; in the data active = fluorescence intensity above about 16000; inconclusive = no clear call, values can overlap the other calls
# BoNT A protease: BoNT/A light chain protease inhibitors, primary screen, biochemical, flow cytometry, MLPCN library | inhibition, % at 10 µM | hit rate 0.17% among 360,000 | multiplex microsphere protease substrate cleavage | AID 588499, 2011; also: plate controls were buffer without enzyme for full effect and enzyme alone for no effect
# PfHsp40 yeast: rescue of yeast from PfHsp40 toxicity, primary screen, S. cerevisiae, ATP luminescence; S. cerevisiae expressing PfHsp40, growth rescue; growth rescue, % at 12.5 µM; hit rate 0.68% among 340,000; in the data active = growth rescue above about 28%, passing the limit was not always enough; inconclusive = no clear call, values can overlap the other calls;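 also: yeast W303a lacking pdr1 and pdr3 grown in galactose medium; growth measured after three days at 30 °C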
# MazF activator: activators of E. coli MazEF toxin-antitoxin RNase, primary screen, biochemical, fluorescence, uHTS; FAM/BHQ RNA-DNA oligo cleavage fluorescence, 5 h; AID 504720, 2011; Endoribonuclease toxin MazF (Escherichia coli (strain K12)), P0AE70; hit rate 0.32% among 350,000; activation, % at 20 µM; in the data active = activation above about 50%
# Target sequence (P0AE70 whole entry, looked up): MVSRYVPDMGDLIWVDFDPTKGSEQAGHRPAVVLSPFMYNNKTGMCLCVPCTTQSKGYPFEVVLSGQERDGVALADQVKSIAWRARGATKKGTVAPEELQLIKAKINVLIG
# Anthrax LF prot: Bacillus anthracis LF protease inhibitors, primary screen, biochemical, multiplex microsphere, MLPCN library; Lethal factor (Bacillus anthracis), P15917; multiplex microsphere protease cleavage assay; inhibition, % at 10 µM; hit rate 0.12% among 360,000; also: plate controls were buffer without enzyme for full effect and enzyme alone for no effect
# * marks the source's active call; other numbers are inactive results; u = inconclusive; x = no result given; ! = not active in a repeat. This is a sample that favours compounds with a hit; in the whole collection about 4.3% have one here. Rule as the data show it, unless noted: active = inhibition above about 30%; inconclusive = no clear call, values can overlap the other calls; inactive = below that.
SMILES,BoNT F protease,Bead autofluor,BoNT A protease,PfHsp40 yeast,MazF activator,Anthrax LF prot
COc1ccc(C)cc1NC(=O)COC(=O)c1ccc2c(c1)OCO2,-8,2993,0,0,-42,-9
C[C@H]1[C@@H](c2ccccc2)Oc2ccc(Cl)cc2S(=O)(=O)N1Cc1ccc(F)cc1F,-5,3841,0,2,1,-1
CC(C(=O)N1CCOCC1)c1ccccc1 (stereo not drawn),-3,3035,0,u,-3,-1
CC(=O)c1ccccc1NC(=O)c1ccc(N2CCCC2=O)cc1,-7,u,-3,0,-4,4
COC(=O)C1C(c2ccccc2)C(C(=O)OCc2ccco2)C1c1ccccc1 (stereo not drawn),7,20681*,6,-1,-8,-7
O=C(CCl)Nc1cccc(S(=O)(=O)NC2=NCCC2)c1,2,4868,-1,-1,10,-12
C[C@@H]1CN([C@H](C)CO)C(=O)CCCn2nncc2CO[C@H]1CN(C)S(C)(=O)=O,-6,2936,0,x,2,-5
Cc1ccc(C(=O)NC2CCCCNC2=O)cc1 (stereo not drawn),-2,5981,-1,-1,-8,3
COc1cc(OC)c(C(=O)Nc2ccc(S(=O)(=O)Nc3ncccn3)cc2)cc1OC,5,21604*,4,0,1,0
CCOC(=O)c1nn(-c2ccccc2)c(=O)cc1SC(C)CC (stereo not drawn),-3,23432*,-2,1,-9,0
CCOC(=O)c1c(C)c(C(=O)NCCN2CCOCC2)c(C)n1CC,-7,17127*,-5,-2,-2,-4
S=c1[nH]nc(C2CCCCC2)n1/N=C/c1ccccc1Cl,u,4102,-2,1,9,0
O=C(O)c1ccc(N/N=C/C2=Cc3ccccc3OC2)cc1,-6,4466,0,179*,1,4
CC(=O)Nc1ccc(NC(=O)CC(C)n2ccnc2)cc1 (stereo not drawn),3,3369,1,0,-1,-1
Cc1[nH]n(-c2ccccc2)c(=O)c1S(=O)(=O)c1ccccc1,-1,16181*,0,0,-3,-2
CNc1nc(Cl)c(SC)c(NCc2cccc(OC)c2)n1,48*,4483,-4,x,3,-1
Cc1nc(=O)c(-c2ccccc2)c(C)n1-c1ccc(C(=O)O)cc1,-1,22979*,1,-1,3,0
COc1ccc(NC2c3ncccc3C(=O)N2Cc2ccccc2)c(OC)c1 (stereo not drawn),-49,8556,-2,0,0,-8
CCc1c(C)n2nc(C)cc2[nH]c1=O,1,22318*,2,1,-12,-3
COc1ccc(CN2CC34C=CC(O3)C(C(=O)O)C4C2=O)cc1 (stereo not drawn),-7,6173,-1,-1,12,-9
CC1(C)COC2(OC1)C(=O)N(CN1CCOCC1)c1ccccc12,-6,4294,0,0,8,-7
Cc1cc(C)cc(NC(=O)CN2CCN(c3ncccn3)CC2)c1,5,22652*,2,0,-1,0
O=C(CSc1nc2ccccc2s1)c1ccc(O)cc1O,-12,3313,1,-1,-2,1
Nc1ccc2c(c1)Cc1cc([N+](=O)[O-])ccc1-2,4,3385,4,5,11,3
Cc1ccc(NC(=O)CC(O)(C(F)(F)F)C(F)(F)F)cc1,-3,22690*,u,-1,-2,1
SMILES,BoNT F protease,Bead autofluor,BoNT A protease,PfHsp40 yeast,MazF activator,Anthrax LF prot
COc1ccc(C)cc1NC(=O)CN(C)S(=O)(=O)c1cccs1,-7,4852,1,8,8,-3
CCC(=NC1CC1)c1c(O)n(C2CCCCC2)c(=O)[nH]c1=O,2,9885,-2,0,7,-4
O=C1CCCN1CCC1CCN(C(=S)Nc2ccc(F)cc2)CC1,u,u,u,99*,-4,u
COc1ccc(OC)c(N=Cc2c(O)c3ccccc3oc2=O)c1,u,3571,-5,0,78*,19
CCNC(=S)NNC(=O)c1cc(C)on1,6,21335*,5,2,-13,0
Cn1nc(C(=O)NC2CCCCC2)c2ccccc2c1=O,3,21828*,u,0,-5,-1
Cc1ccc2[nH]c3c(c2c1)CN(C(=O)CN1CCN(c2cccc(C)c2C)CC1)CC3,18,5361,2,-1,17,1
CNc1cc(CSC)nc(SCc2ccc(Cl)cc2Cl)n1,-4,8856,-1,308*,-6,-5
COC(=O)c1cc(C(=O)NNC(=O)c2ccc3c(c2)OCO3)cc([N+](=O)[O-])c1,-11,3000,0,1,3,-3
CN1C(=O)C(O)(C2CCCCCC2=O)c2ccccc21 (stereo not drawn),u,3045,1,-1,0,-7
O=C(OCc1ccccc1)C1=NNC2C(=O)N(c3ccccc3)C(=O)C12 (stereo not drawn),-5,9784,0,-1,5,-5
COc1ccccc1CNC(=O)CN(C)S(=O)(=O)c1ccc(Br)s1,2,3572,-4,2,8,7
CNc1ccc(/C=C(\C#N)C(=O)Nc2ccccn2)cc1[N+](=O)[O-],38*,5365,1,-1,141*,33*
O=C(Nc1ccc([N+](=O)[O-])cc1)Nn1cnnc1,4,4789,-1,-2,-7,6
CCCCCCCc1ccc(-c2ccc(O)cc2)nc1,1,3807,2,253*,-2,2
O=C(CC(NC(=O)c1ccccc1Cl)c1ccccc1)Nc1ccc2c(c1)OCO2 (stereo not drawn),0,20052*,1,1,0,0
NC(=O)C1CCN(CCC(=O)Nc2ccc(Br)cc2)CC1,-1,23853*,0,1,-11,-3
OCc1cccc(-c2csc(C(O)c3ccccc3)n2)c1 (stereo not drawn),-4,4135,-1,x,x,-3
CCOC(=O)c1ccn(CSc2c(F)c(F)cc(F)c2F)n1,-2,8874,-1,1,4,-5
Cn1nnnc1SCCNCc1ccccc1OCc1ccc(Cl)cc1,-15,2681,0,0,-9,-1
Cc1ccc(-c2nnc(-c3ccncc3)n2-c2ccc(C)cc2)cc1,0,21828*,u,1,0,-2
Cn1c(=O)c2c(nc(NCc3ccco3)n2Cc2ccc(Cl)cc2Cl)n(C)c1=O,-7,24075*,-4,0,17,-4

# Assay outcomes as filed in PubChem.
